Consider seven compounds from PubChem BioAssay (Tox21).

Unmarked numbers belong to inactive results. Records with an inconclusive call do not appear. The source made the active and inactive calls. Unless noted, calls follow the shape of the full dose curve.

Assay [1] can be described thus: Nuclear factor erythroid 2-related factor 2/antioxidant responsive element (Nrf2/ARE) small molecule agonists: luciferase reporter gene qHTS assay in human keratinocytes (AID 1919969). Also: nearly all actives have a fitted effect of over 35% in size. Also: potency is read from the fitted curve at half-maximal effect.
Assay [2] has as its target Gonadotropin-releasing hormone receptor (Homo sapiens) (UniProt P30968). As to the kind of experiment: Human gonadotropin-releasing hormone receptor (GnRHR) small molecule agonists, calcium flux assay in GnRHR-HEK293 cells (AID 1920063). Also: nearly all actives have a fitted effect of over 35% in size. The procedure, abridged:
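Agonist activity was measured as intracellular calcium flux in HEK293 cells engineered to stably express human GnRHR. After dye loading for 1 hour at 37 C, compounds in DMSO were added and fluorescence was followed for 3 minutes.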
In general terms: Calcium flux is commonly read through the fluorescence of an indicator in the cells.

The target in assay [3] is KiSS-1 receptor (Homo sapiens) (UniProt Q969F8). As to the kind of experiment: Human kisspeptin (KISS1R) small molecule agonists, calcium flux assay in KISS1R-HEK293 cells (AID 1920064; active = well fitted activation curve with a large enough effect in the repeat runs). The procedure, abridged:
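Agonist activity is monitored as intracellular calcium rise in engineered HEK293 cells carrying human KISS1R. Cells are dye-loaded for 1 h at 37 C before compound addition, and fluorescence is recorded for 3 min.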

Assay [4] is described as follows: G protein-coupled receptor (GPCR) small molecule agonists, calcium flux assay: HEK293 wild type cell line counter screen (AID 1920065). The method in brief:
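Seed cells, incubate 18 h (37 C, 5% CO2); add calcium dye, 1 h at 37 C; pin-transfer compounds, ATP control or DMSO; read fluorescence 480/540 nm each second for 3 min.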

Assay [5] in a line: p53 small molecule agonists, cell-based qHTS assay with human liver microsomes (AID 1963577). The method in brief: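 p53RE-bla cells, 4,000/well, compound added after 5 h, with human liver microsomes 0.5 mg/mL and NADPH 0.5 mg/mL final; 16 h at 37 C, then LiveBLAzer 2 h RT, fluorescence.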
A general note: In qHTS, concentration-response curves come from the screen itself.

Assay [6] in a line: p53 small molecule agonists, cell-based qHTS assay with rat liver microsomes (AID 1963578). The procedure, abridged: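 p53RE-bla cells, 4,000/well, pre-incubated 5 h, then given compounds plus rat liver microsomes (0.5 mg/mL final) and NADPH (0.5 mg/mL final). Incubation 16 h at 37 C; beta-lactamase reporter read by LiveBLAzer fluorescence after 2 h at room temperature.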
The nature of assay [7]: p53 small molecule agonists, cell-based qHTS assay with human liver microsomes: qHTS cell viability counter screen (AID 1963579). Also: nearly all actives have a fitted effect of over 45% in size. The procedure, abridged: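 p53RE-bla cells, 4,000/well, dosed 5 hours after plating, with human liver microsomes (0.5 mg/mL final) plus NADPH (0.5 mg/mL final), 16 hours at 37 C. Viability read as CellTiter-Glo luminescence after 30 min at room temperature.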

The nature of assay [8]: p53 small molecule agonists, cell-based qHTS assay with rat liver microsomes: qHTS cell viability counter screen (AID 1963580). Also: nearly all actives have a fitted effect of over 45% in size. The method in brief:
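Cytotoxicity counter screen: intracellular ATP measured by CellTiter-Glo luminescence in the same wells as the beta-lactamase reporter read, on HCT-116 p53RE-bla cells exposed 16 h at 37 C to compounds with rat liver microsomes and NADPH, each 0.5 mg/mL final.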

Assay [9] is described as follows: p53 small molecule agonists, cell-based qHTS assay: qHTS cell viability counter screen (AID 1963581). Also: nearly all actives have a fitted effect of over 45% in size. The procedure, abridged: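 Viability was counter-screened in parallel with the p53 agonist reporter by measuring intracellular ATP luminescence in the same HCT-116 p53RE-bla wells after 16 h compound treatment at 37 C.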
Assay [10] in a line: p53 small molecule agonists, cell-based qHTS assay (AID 1963582; active = well fitted activation curve with a large enough effect in the signal ratio in the repeat runs, not every such curve was filed as active; the % refers to the signal ratio). The method in brief: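 Cells carrying a p53-responsive bla reporter are treated with test compounds for 16 h at 37 C; beta-lactamase activity is then detected with LiveBLAzer B/G FRET substrate after 2 h at room temperature.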
For assay [11], the target named is 5-hydroxytryptamine receptor 2A (Homo sapiens) (UniProt P28223). As to the kind of experiment: 5-hydroxytryptamine receptor 2A (HTR2A) small molecule antagonists, cell-based qHTS assay (AID 1963586). Also: nearly all actives have a fitted effect of over 45% in size. The method in brief: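 CHO cells stably expressing human HTR2A were plated for 18 h at 37 C, then loaded with calcium dye for 1 h. Compounds were preincubated 5 min at room temperature before DOI (4 nM solution) was added. Kinetic fluorescence was read for 3 min.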

Assay [12] has the same target. As to the kind of experiment: 5-hydroxytryptamine receptor 2A (HTR2A) small molecule agonists, cell-based qHTS assay (AID 1963587). Also: nearly all actives have a fitted effect of over 30% in size. The procedure, abridged:
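CHO cells stably expressing human HTR2A, plated 18 h, loaded with calcium dye 1 h at 37 C. Agonist mode: compounds added and intracellular calcium fluorescence recorded kinetically for 2 min at 1 sec intervals.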

For assay [13], the target named is Muscarinic acetylcholine receptor M1 (Homo sapiens) (UniProt P11229). The assay can be described thus: Cholinergic receptor muscarinic 1 (CHRM1) small molecule antagonists, cell-based qHTS assay (AID 1963588). Also: nearly all actives have a fitted effect of over 40% in size. Also: potency is read from the fitted curve at half-maximal effect. The procedure, abridged: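 Compounds were tested at 15 concentrations in three independent runs. Dye-loaded CHRM1-CHO cells were exposed 5 min at room temperature before stimulation by acetylcholine added at 50nM. Intracellular calcium was read kinetically on FDSS for 3 min.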

The target is the same in assay [14]. The assay can be described thus: Cholinergic receptor muscarinic 1 (CHRM1) small molecule agonists, cell-based qHTS assay (AID 1963589). Also: nearly all actives have a fitted effect of over 35% in size. The method in brief: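 Cells were plated and incubated 18 h at 37 C/5% CO2, loaded with calcium dye for 1 h at 37 C, then treated with compounds in DMSO. Fluorescence was recorded kinetically at 1 sec intervals.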
The nature of assay [15]: cAMP Responsive Elements (CRE) small molecule agonists, cell-based qHTS assay (AID 1963590). The procedure, abridged:
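Cells carrying a CRE-driven beta-lactamase reporter (HEK 293T) are seeded, incubated overnight (18 h), and treated with test compounds for 3 h at 37 C; reporter activity is then detected with a FRET substrate after 2 h at room temperature.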

For assay [16], the target named is Beta-2 adrenergic receptor (Homo sapiens) (UniProt P07550). As to the kind of experiment: Adrenergic beta2 receptor (ADRB2) small molecule antagonists, cell-based qHTS assay (AID 1963592). Also: series mostly up to about 92 µM; nearly all actives have a fitted effect of over 50% in size. The method in brief:
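Assay format: CHO-ADRB2 cells, 18-20hr seeding at 37C/5% CO2, then compound plus 1nM isoproterenol agonist mix for 0.5hr RT. Homogeneous time-resolved fluorescence cAMP detection after 1hr, expressed as 665/615 nm ratio.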

The target is the same in assay [17]. The assay can be described thus: Adrenergic beta2 receptor (ADRB2) small molecule agonists, cell-based qHTS assay (AID 1963593).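 Also: CHO cells stably overexpressing human ADRB2.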 The method in brief: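 CHO cells stably over-expressing ADRB2 were plated overnight at 37C, then dosed with compounds plus a stimulation mix containing 100uM IBMX and 25uM Ro-20-1724 for 0.5hr at room temperature. cAMP was measured by HTRF competition, 1hr.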

Assay [18] deals with D(2) dopamine receptor (Homo sapiens) (UniProt P14416). The assay can be described thus: Dopamine D2 receptor (DRD2) small molecule agonists, cell-based qHTS assay (AID 1963594). Also: nearly all actives have a fitted effect of over 35% in size. The method in brief:
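HEK293 cells stably expressing human DRD2, pre-treated with PDE inhibitor Ro20-1724 (0.1 mM final) and compound 10 min at room temperature, then stimulated with NKH477 (200nM […]) for 30 min. cAMP read by HTRF (665/620 nm).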

The target is the same in assay [19]. As to the kind of experiment: Dopamine D2 receptor (DRD2) small molecule antagonists, cell-based qHTS assay (AID 1963595; active = well fitted inhibition curve with a large enough effect in the signal ratio in the repeat runs, with a control signal flat; the % refers to the signal ratio). The method in brief: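 HEK293 cells stably expressing DRD2, preincubated with 0.1 mM Ro20-1724 and compounds 10 min, were stimulated with 200 nM NKH477 plus 12 nM quinpirole for 30 min at room temperature; cAMP measured by HTRF (665/620 nm).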

Assay [20] is described as follows: cAMP Responsive Elements (CRE) small molecule antagonists, cell-based qHTS assay (AID 1963591; active = well fitted inhibition curve with a large enough effect in the signal ratio in the repeat runs, not every such curve was filed as active; the % refers to the signal ratio). The procedure, abridged: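 Cells (CRE-bla HEK 293T, DMEM with 10% dialyzed FBS and 25 mM HEPES) are seeded and incubated 18 h. Compounds are added with NKH477 agonist at 0.25 uM final for 3 h, then FRET substrate for 2 h.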
% is scaled to controls: 0 for no effect and ±100 for the full control effect.

Muscarinic acetylcholine receptor M1 (Homo sapiens), sequence (P11229 whole entry, looked up): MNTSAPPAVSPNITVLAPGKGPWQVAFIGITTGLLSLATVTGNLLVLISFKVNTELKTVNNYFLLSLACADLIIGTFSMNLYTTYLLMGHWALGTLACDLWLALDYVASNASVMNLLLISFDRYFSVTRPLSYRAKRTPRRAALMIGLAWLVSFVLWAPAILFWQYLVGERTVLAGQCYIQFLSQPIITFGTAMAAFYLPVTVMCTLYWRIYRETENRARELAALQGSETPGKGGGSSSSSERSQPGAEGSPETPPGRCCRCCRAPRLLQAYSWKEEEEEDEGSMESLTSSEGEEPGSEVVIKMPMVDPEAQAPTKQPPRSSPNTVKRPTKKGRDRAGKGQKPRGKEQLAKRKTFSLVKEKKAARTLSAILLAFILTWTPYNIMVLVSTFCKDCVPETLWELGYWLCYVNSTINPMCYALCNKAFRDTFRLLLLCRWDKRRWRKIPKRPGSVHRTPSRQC
D(2) dopamine receptor (Homo sapiens), sequence (P14416 whole entry, looked up): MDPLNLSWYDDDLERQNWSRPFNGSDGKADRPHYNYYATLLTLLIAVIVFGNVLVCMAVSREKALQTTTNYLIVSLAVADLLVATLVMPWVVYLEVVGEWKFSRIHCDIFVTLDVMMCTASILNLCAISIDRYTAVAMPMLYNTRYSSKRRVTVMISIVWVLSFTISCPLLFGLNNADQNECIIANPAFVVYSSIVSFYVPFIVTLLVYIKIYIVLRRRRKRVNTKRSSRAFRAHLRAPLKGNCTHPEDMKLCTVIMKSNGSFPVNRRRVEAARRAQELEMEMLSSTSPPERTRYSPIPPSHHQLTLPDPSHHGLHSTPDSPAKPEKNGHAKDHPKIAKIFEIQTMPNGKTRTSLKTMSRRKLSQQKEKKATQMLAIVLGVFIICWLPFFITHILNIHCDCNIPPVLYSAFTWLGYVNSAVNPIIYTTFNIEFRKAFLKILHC
5-hydroxytryptamine receptor 2A (Homo sapiens), sequence (P28223 whole entry, looked up): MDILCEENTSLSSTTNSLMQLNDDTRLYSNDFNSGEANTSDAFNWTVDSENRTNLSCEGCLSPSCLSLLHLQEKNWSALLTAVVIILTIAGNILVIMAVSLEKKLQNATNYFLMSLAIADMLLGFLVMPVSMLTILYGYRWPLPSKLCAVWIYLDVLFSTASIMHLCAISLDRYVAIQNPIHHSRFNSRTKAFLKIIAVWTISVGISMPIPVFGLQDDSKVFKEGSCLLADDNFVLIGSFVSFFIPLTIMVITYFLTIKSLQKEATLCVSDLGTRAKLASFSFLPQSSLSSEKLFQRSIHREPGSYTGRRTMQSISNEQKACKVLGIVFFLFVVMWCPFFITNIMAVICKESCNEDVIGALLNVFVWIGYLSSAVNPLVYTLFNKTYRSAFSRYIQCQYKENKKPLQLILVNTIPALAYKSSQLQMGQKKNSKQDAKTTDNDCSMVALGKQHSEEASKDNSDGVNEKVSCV
Gonadotropin-releasing hormone receptor (Homo sapiens), sequence (P30968 whole entry, looked up): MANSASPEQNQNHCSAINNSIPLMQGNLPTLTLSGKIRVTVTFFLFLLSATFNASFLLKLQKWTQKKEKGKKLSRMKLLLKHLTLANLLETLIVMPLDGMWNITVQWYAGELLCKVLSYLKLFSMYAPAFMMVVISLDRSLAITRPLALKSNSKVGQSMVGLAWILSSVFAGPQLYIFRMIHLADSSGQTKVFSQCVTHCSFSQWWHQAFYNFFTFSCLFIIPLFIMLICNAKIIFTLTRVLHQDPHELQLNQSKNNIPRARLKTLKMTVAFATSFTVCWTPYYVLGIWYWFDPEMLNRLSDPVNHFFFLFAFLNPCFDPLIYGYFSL
Beta-2 adrenergic receptor (Homo sapiens), sequence (P07550 whole entry, looked up): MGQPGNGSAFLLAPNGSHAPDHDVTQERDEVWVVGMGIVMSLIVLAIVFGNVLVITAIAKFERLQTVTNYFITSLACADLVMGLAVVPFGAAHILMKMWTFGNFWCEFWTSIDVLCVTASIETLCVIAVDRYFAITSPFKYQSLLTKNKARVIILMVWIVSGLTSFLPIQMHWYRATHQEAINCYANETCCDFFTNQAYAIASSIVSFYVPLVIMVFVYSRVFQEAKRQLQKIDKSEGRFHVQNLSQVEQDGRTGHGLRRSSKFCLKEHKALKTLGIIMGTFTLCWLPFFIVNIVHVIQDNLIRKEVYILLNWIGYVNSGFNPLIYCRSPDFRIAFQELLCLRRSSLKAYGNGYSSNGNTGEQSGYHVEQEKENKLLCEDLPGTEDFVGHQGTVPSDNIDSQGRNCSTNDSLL
KiSS-1 receptor (Homo sapiens), sequence (Q969F8 whole entry, looked up): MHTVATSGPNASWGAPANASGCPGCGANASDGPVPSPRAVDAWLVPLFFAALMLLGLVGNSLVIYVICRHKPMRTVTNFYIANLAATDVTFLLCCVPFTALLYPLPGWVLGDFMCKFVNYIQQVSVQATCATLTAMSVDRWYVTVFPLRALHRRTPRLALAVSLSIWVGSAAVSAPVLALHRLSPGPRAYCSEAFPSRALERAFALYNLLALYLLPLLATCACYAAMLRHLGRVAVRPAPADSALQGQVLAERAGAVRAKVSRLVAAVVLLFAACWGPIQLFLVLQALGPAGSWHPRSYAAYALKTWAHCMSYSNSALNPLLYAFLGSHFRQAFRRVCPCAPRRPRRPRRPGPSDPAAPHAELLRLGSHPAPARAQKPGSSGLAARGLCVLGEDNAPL

Regarding `C[C@]12CC[C@@H]3c4ccc(O)cc4CC[C@H]3[C@@H]1CC[C@@H]2OC(=O)CCC1CCCC1`, the Potency result in assay [1], in assay [2], in assay [3], in assay [4], in [5] and in [6] was “inactive” in each case. In addition, the Potency entry in assay [7], in assay [8], in [9], in assay [10], in assay [11] and in [12] was “inactive” each time. In addition, the Potency entry in assay [13], in [14], in [15], in assay [16], in assay [17] and in assay [18] was “inactive” throughout. Further, in assay [19], the Potency entry is “inactive”.

On to `O=C(CC(=O)c1ccccc1)c1ccccc1`, for which, in [1], the Potency was 32900 nM (active). The Potency entry in [2], in assay [3], in assay [4], in assay [5], in [6] and in assay [7] was “inactive” in each case. In addition, the Potency entry in assay [8], in assay [9], in [10], in [11], in assay [13] and in assay [14] was “inactive” throughout. The Potency result in [20], in [16], in assay [17] and in assay [19] was “inactive” each time.

`OC(CCN1CCCCC1)(c1ccccc1)C1CC2C=CC1C2` (stereo not given): the Potency entry in assay [1], in assay [2], in [3], in assay [4], in [5] and in assay [6] was “inactive” each time. Also, the Potency entry in assay [7], in assay [8], in assay [9], in [10], in [11] and in assay [14] was “inactive” throughout. Further, the Potency entry in assay [16], in assay [17], in assay [18] and in assay [19] was “inactive” throughout. For the same compound, in assay [13], the Potency is 1.3 nM (active).

On to `O=C1c2ccccc2C(=O)c2c1ccc(O)c2O`, for which the Potency entry in [1], in [2], in [3], in assay [4], in assay [5] and in assay [6] was “inactive” throughout. Further, the Potency result in [7], in assay [8], in [9], in [10], in assay [11] and in assay [14] was “inactive” in each case. The Potency result in assay [15], in assay [20], in assay [16], in assay [17] and in [18] was “inactive” in each case.

As for `CO[C@H]1C=CO[C@@]2(C)Oc3c(C)c(O)c4c(O)c(c5c(c4c3C2=O)=NC2(CCN(CC(C)C)CC2)N=5)NC(=O)/C(C)=C\C=C/[C@H](C)[C@H](O)[C@@H](C)[C@@H](O)[C@@H](C)[C@H](OC(C)=O)[C@@H]1C`, the Potency entry in assay [1], in assay [2], in assay [3], in assay [4], in [5] and in assay [6] was “inactive” throughout. In addition, the Potency result in assay [7], in assay [8], in assay [9] and in [16] was “inactive” throughout.

For `N[C@@H](C(=O)N[C@@H]1C(=O)N2C(C(=O)O)=C(Cl)CS[C@H]12)c1ccccc1`, the activity, positive = activation in assay [1] is -7.33% [at 8.39 µM]. Further, the activity change in assay [2] was -0.646% [at 5.22 µM, active compounds read high]. Further, the activation in assay [3] is -2.2% [at 6.97 µM]; in [4] it was -0.0598% [at 5.23 µM]; in [5], 0.17% [at 5.99 µM]; in assay [6], -0.141% [at 5.99 µM]; in assay [10], 0.331% [at 5.99 µM]; in assay [12] it was -1.95% [at 7.02 µM]. Further, the results for the activation in [14] and in assay [17] were -0.906% [at 6.97 µM] and -30.9% [at 8.39 µM], respectively. Moreover, the activity change, negative = cytotoxicity in assay [7] is 3.89% [at 5.99 µM]; in assay [8], 0.042% [at 5.99 µM]. In addition, the activity change, negative = inhibition in assay [20] is -10.2% [at 8.39 µM]; in assay [19], 6.7% [at 8.38 µM].

For `Oc1c(Cl)cc(Cl)c2cccnc12`, the Potency in assay [1] is 188 nM (active). Also, the Potency entry in [2], in [3], in assay [4], in assay [5], in assay [6] and in assay [7] was “inactive” each time. The Potency result in assay [8], in assay [9], in [11], in assay [12], in assay [13] and in [14] was “inactive” in each case. Also, the Potency entry in assay [16], in assay [18] and in assay [19] was “inactive” each time.
